Our source for the growth values is PubChem BioAssay (NCI).

About 83,000 compounds went through this panel and 20% of them were active in at least one assay; those are over-represented in the sample as a whole.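 Plates (96-well) were seeded with cells, treated with compound at one concentration, and incubated for 48 hours before percent growth was determined.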 Unmarked numbers belong to inactive results. Active and inactive are the calls of the source. How the source made its calls: active means growth percent below 10; inactive means the rest.

Some test systems named below: HT29 colon; SNB-75 CNS; SNB-19 CNS; U251 CNS; PC-3 prostate; SK-MEL-5 melanoma; UACC-62 melanoma; LOX IMVI melanoma; SK-MEL-28 melanoma; EKVX NSCLC; SN12C renal; UO-31 renal; TK-10 renal; ACHN renal; CAKI-1 renal; A498 renal; CCRF-CEM leukemia; MOLT-4 leukemia; SK-MEL-2 melanoma; SR leukemia.
Holding throughout (assay): NCI-60 one-dose screen, 48 h (100 = growth as untreated, 0 = no growth, -100 = all killed)
Conditions in all cases: 10 µM unless noted

As to `COc1ccc2[nH]cc(/C=C3/C(=O)Nc4ccc(Cl)cc43)c2c1`, the growth in the experiment with HT29 colon was 17.5%; in the experiment on SNB-75 CNS, -1.24% (active); in the experiment on SNB-19 CNS it was 70.7%; with U251 CNS it was 38%; in the experiment with PC-3 prostate it was 64.6%; in the experiment with SK-MEL-5 melanoma, 55.2%. Moreover, the growth in the experiment on UACC-62 melanoma is 51.8%; with LOX IMVI melanoma, 17.7%; in the experiment with SK-MEL-28 melanoma it was 81.1%; in the experiment with EKVX NSCLC, 46.2%; with SN12C renal, 76.6%; in the experiment with UO-31 renal, 65.7%. Also, the growth in the experiment on TK-10 renal is 22.2%; in the experiment on ACHN renal it was 18.2%; with CAKI-1 renal it was 26.6%; in the experiment with A498 renal it was 67.7%; with CCRF-CEM leukemia, 44.3%; in the experiment on MOLT-4 leukemia, 39.9%.

Consider `CSc1nc2c(c(=O)n1C)C(c1ccccc1)C1=C(N2)/C(=C/c2ccccc2)CCC1` (stereo unspecified), for which the growth was 53.7% in the experiment on HT29 colon; 57.9% in the experiment on SNB-75 CNS; 66.1% in the experiment with SNB-19 CNS; 48.8% in the experiment with U251 CNS; 48.1% in the experiment on PC-3 prostate; 40% with SK-MEL-5 melanoma. Moreover, the growth is 58.2% in the experiment on UACC-62 melanoma; 78.7% in the experiment with SK-MEL-28 melanoma; 29.5% in the experiment on SK-MEL-2 melanoma; 39.1% with EKVX NSCLC; 55.4% in the experiment with SN12C renal; 34.9% in the experiment with UO-31 renal. In addition, the growth is 51% in the experiment on TK-10 renal; 57.3% with ACHN renal; 20.7% in the experiment on CAKI-1 renal; 81.4% with A498 renal; 20.6% in the experiment on CCRF-CEM leukemia; 27.5% with MOLT-4 leukemia.

In the case of `N#Cc1c(N2CCOCC2)nc2sc3cc(Cl)ccc3n2c1=N`, the growth in the experiment on HT29 colon was 98.5%; with SNB-75 CNS it was 63.7%; with SNB-19 CNS, 77.8%; in the experiment with U251 CNS, 96.6%; in the experiment with PC-3 prostate it was 75.9%; in the experiment on SK-MEL-5 melanoma it was 78.3%. Besides, the growth is 89.4% with UACC-62 melanoma; 93% with LOX IMVI melanoma; 103% in the experiment with SK-MEL-28 melanoma; 91.1% with EKVX NSCLC; 99.8% in the experiment on SN12C renal; 63.3% with UO-31 renal. Moreover, the growth with TK-10 renal is 160%; with ACHN renal, 98.3%; with CAKI-1 renal it was 111%; with A498 renal, 121%; in the experiment with CCRF-CEM leukemia, 126%; in the experiment on MOLT-4 leukemia it was 109%.

Regarding `COc1ccc(/C=C(\C#N)c2ccccc2)cc1`, the growth is 85.5% in the experiment on HT29 colon; 64.6% in the experiment on SNB-75 CNS; 80.8% in the experiment with SNB-19 CNS; 81.4% in the experiment with U251 CNS; 83.3% in the experiment on PC-3 prostate; 81% with SK-MEL-5 melanoma. Moreover, the growth in the experiment with LOX IMVI melanoma is 89.7%; in the experiment with SK-MEL-28 melanoma it was 90.6%; in the experiment on SN12C renal, 86.6%; with UO-31 renal it was 85.6%; in the experiment with ACHN renal it was 97.3%; in the experiment on CAKI-1 renal, 78.2%. Further, the growth in the experiment on A498 renal was 79.4%; with CCRF-CEM leukemia it was 93.1%; in the experiment on MOLT-4 leukemia it was 96.1%; in the experiment on SR leukemia, 55.7%.

With `CC[C@H](C)C(=O)O[C@H]1C[C@@H](C)C=C2C=C[C@H](C)[C@H](CC[C@@H]3C[C@@H](O)CC(=O)O3)[C@H]21`, the growth with HT29 colon is 95.4%; in the experiment with SNB-75 CNS, 58.3%; with SNB-19 CNS, 64.9%; in the experiment with U251 CNS, 25.2%; in the experiment on PC-3 prostate it was 33.9%; in the experiment with UACC-62 melanoma, 23.7%. In addition, the growth with LOX IMVI melanoma was 25.1%; in the experiment with SK-MEL-28 melanoma, 90.6%; with SK-MEL-2 melanoma, 36.8%; in the experiment with EKVX NSCLC it was 62.4%; with SN12C renal, 42.5%; in the experiment with UO-31 renal, 74.7%. Besides, the growth in the experiment with TK-10 renal was 104%; in the experiment with ACHN renal, 32.9%; with CAKI-1 renal it was 20.7%; in the experiment on A498 renal it was -27.9% (active); in the experiment on CCRF-CEM leukemia, 72.9%; with MOLT-4 leukemia, 90.8%.

Turning to `OCCOc1c(Cl)cc(Cl)cc1Cl`, the growth with HT29 colon is 110%; in the experiment on SNB-75 CNS, 62.2%; in the experiment on SNB-19 CNS, 94.2%; with U251 CNS it was 103%; with PC-3 prostate it was 101%; with UACC-62 melanoma it was 94.6%. Besides, the growth in the experiment with LOX IMVI melanoma is 100%; with SK-MEL-28 melanoma, 96.8%; with SK-MEL-2 melanoma it was 126%; in the experiment with EKVX NSCLC, 106%; with SN12C renal, 89.8%; in the experiment on UO-31 renal, 87.8%. For the same compound, the growth in the experiment with TK-10 renal was 113%; with ACHN renal, 99.3%; in the experiment on CAKI-1 renal, 93.8%; in the experiment on A498 renal, 70.7%; with CCRF-CEM leukemia it was 113%; in the experiment on MOLT-4 leukemia, 111%.

On to `O=C(/C=C/c1ccc(Cl)cc1)c1ccccc1`, for which the growth in the experiment on HT29 colon was 93.8%; in the experiment with SNB-75 CNS it was 109%; with SNB-19 CNS, 101%; in the experiment on U251 CNS, 88.2%; in the experiment on PC-3 prostate, 97%; in the experiment on SK-MEL-5 melanoma it was 93%. In addition, the growth in the experiment with LOX IMVI melanoma is 81.1%; in the experiment on SK-MEL-28 melanoma, 113%; in the experiment with SK-MEL-2 melanoma, 102%; in the experiment on SN12C renal it was 98%; in the experiment with UO-31 renal it was 88.3%; with ACHN renal it was 110%. For the same compound, the growth in the experiment with CAKI-1 renal was 101%; with A498 renal, 87.5%; in the experiment with CCRF-CEM leukemia it was 87.9%; with MOLT-4 leukemia, 96.7%; with SR leukemia, 23.1%.

On to `COc1cc2c(C#N)n3c(c2cc1OC)C(=O)C(c1ccccc1)Oc1ccccc1-3` (stereo unspecified), for which the growth was 50.2% with HT29 colon; 52.5% in the experiment with SNB-75 CNS; 41.1% in the experiment on SNB-19 CNS; 24.4% in the experiment with U251 CNS; 33.4% with PC-3 prostate; 25.5% in the experiment with SK-MEL-5 melanoma. Also, the growth was 22.2% with LOX IMVI melanoma; 93.3% in the experiment with SK-MEL-28 melanoma; 37.2% with SN12C renal; 15.8% in the experiment with UO-31 renal; 54.3% with ACHN renal; 65.6% with CAKI-1 renal. Further, the growth is 52.4% with A498 renal, 17.1% in the experiment on CCRF-CEM leukemia, 63.4% in the experiment with MOLT-4 leukemia and 12.5% in the experiment with SR leukemia.

Take `N#Cc1c2ccccc2c2n1-c1ccccc1OC(c1ccccc1)C2=O` (stereo unspecified): the growth with HT29 colon was 23.1%; in the experiment with SNB-75 CNS, 24.2%; with SNB-19 CNS, 23.5%; with U251 CNS, 17.9%; in the experiment with PC-3 prostate it was 32.1%; in the experiment with SK-MEL-5 melanoma, 10.6%. The growth in the experiment on LOX IMVI melanoma is 9.92% (active); with SK-MEL-28 melanoma it was 93.8%; in the experiment on SK-MEL-2 melanoma, 59.9%; in the experiment on SN12C renal it was 15.4%; in the experiment on UO-31 renal, 11.2%; in the experiment with ACHN renal, 29%. The growth in the experiment with CAKI-1 renal is 30.6%; in the experiment on A498 renal, 30.6%; in the experiment with CCRF-CEM leukemia it was 6.32% (active); in the experiment on MOLT-4 leukemia, 56.4%; in the experiment with SR leukemia it was -7.43% (active).
